# According to PubChem BioAssay AID1851 (National Center for Advancing Translational Sciences (NCATS), 2009):
# Several values for one entry are separate records, joined by “and”; a condition that tells them apart may be missing. Equal entries are not always repeated. The campaign covered roughly 16,000 compounds. About 5,100 (32%) were called active. Roughly 25% stayed inconclusive and do not appear here. The call rests on the fitted dose curve; in most records, active means well fitted curve in the direction sought with a large enough effect; inconclusive means small, poorly fitted or top-dose-only effect, or effect the other way; inactive means no such curve, though single readings can be large or run the other way. The list shows a part of the results.
# Target: Cytochrome P450 3A4 (Homo sapiens) (UniProt P08684)
# Assay: Cytochrome panel assay with activity outcomes
# Conditions: recombinant CYP, pro-luciferin dealkylation, luminescence, p450-cyp3a4; series mostly up to 57.1 µM; activity, negative = inhibition: at the top concentration
# On the % scale 0 is the no-effect control and ±100 the full control effect.
# Sequence of Cytochrome P450 3A4 (Homo sapiens) (P08684 whole entry, looked up): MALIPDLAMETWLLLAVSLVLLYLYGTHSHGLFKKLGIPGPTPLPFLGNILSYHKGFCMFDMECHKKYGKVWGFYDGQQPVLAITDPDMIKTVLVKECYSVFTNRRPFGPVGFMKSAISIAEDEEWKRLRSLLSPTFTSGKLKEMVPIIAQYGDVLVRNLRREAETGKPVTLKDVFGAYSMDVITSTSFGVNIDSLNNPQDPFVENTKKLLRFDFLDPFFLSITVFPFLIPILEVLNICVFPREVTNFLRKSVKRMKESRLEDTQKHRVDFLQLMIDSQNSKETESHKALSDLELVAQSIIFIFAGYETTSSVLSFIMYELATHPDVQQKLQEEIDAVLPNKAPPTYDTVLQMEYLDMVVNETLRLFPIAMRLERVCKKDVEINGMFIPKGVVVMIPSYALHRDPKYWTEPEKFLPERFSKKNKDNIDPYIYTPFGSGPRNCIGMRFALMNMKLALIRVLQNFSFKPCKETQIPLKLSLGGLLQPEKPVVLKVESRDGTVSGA
Structure (SMILES),"activity, negative = inhibition",AC50
CC1=N[C@@](C)(COC(=O)[C@]2(C)N[C@](C)(CO)CO2)COC1=O,-22.8% [at 11.4 µM] (inactive),
O=S(=O)(N/N=C\c1cccn1-c1ccccc1)c1ccc2ccccc2c1,,7.08 µM (active)
Cc1ccc(NC(=O)c2cc(NC(=O)CCC(=O)O)ccc2N2CCCCC2)cc1,8.65% (inactive),
C[C@H](NC(=O)c1ccc(Cl)c(Cl)c1)c1ccc(-c2ccccc2)cc1,-6.52% [at 11.4 µM] (inactive),
O[C@@H](c1cc([C@@]23C[C@H]4CC[C@@H]2C[C@H](C4)C3)nc2c(Cl)cc(Cl)cc12)[C@@H]1CCCCN1,-22.3% [at 11.4 µM] (inactive),
CCNc1ncc2nc(-c3cccs3)c(=O)n(Cc3cccs3)c2n1,,6.31 µM (active)
Cc1ccc(SCCNC(=O)c2ccc(C)c(S(=O)(=O)Nc3ccccc3C)c2)cc1,,0.631 µM (active)
O=C1C[C@@H](O)[C@@H](O)[C@H]2[C@@H]3C(=O)N(Cc4ccccc4)C(=O)[C@@H]3CC[C@H]12,-12.1% [at 11.4 µM] (inactive) and -10.8% [at 11.4 µM] (inactive),
O=C1C2CCCN2c2ccc(S(=O)(=O)N3CCOCC3)cc2N1Cc1cccc(C(F)(F)F)c1 (stereo not given),,15.8 µM (active)
Cn1c(=O)n2n(c1=O)[C@H]1[C@H](O)[C@H]3O[C@@H]3/C(=N/OC[C@@H](O)COCc3ccco3)[C@@H]1CC2,-23.8% [at 11.4 µM] (inactive),
CCNC(=S)NNC(=O)c1cc(C2CC2)nc2ccccc12,-10.5% [at 2.29 µM] (inactive),
Cc1ccccc1CNc1ncnc2c1ncn2[C@@H]1O[C@@H](CO)[C@H](O)[C@@H]1O,2.17% (inactive),
COc1ccc(CNc2nc(-c3ccccc3CN(C)C)nc3ccccc23)c(OC)c1,,7.94 µM (active)
Cc1nn(C)c(C)c1CNC(=O)c1cnn2c1NC(c1ccccc1)CC2C(F)(F)F (stereo not given),,12.6 µM (active)
Nc1nc(NCc2ccccc2)nc(Nc2cccc(F)c2)c1[N+](=O)[O-],-2.74% (inactive),
Cc1cc(NC(=O)CSc2nnc(-c3ccccc3)n2Cc2ccco2)no1,,15.8 µM (active)
O=C(CSc1nc2ccccc2[nH]1)NCCN1CCCCC1,-14.7% (inactive),
N/C(=N\O)C1COc2ccccc2O1 (stereo not given),-12.1% (inactive),
Cc1sc2ccccc2[n+]1CCC(C)S(=O)(=O)[O-] (stereo not given),7.81% (inactive),
Cc1noc(C)c1COc1ccc(C(=O)NCC2CCCO2)cc1 (stereo not given),-6.7% (inactive),
COCCn1c(=O)c(C)nc2cnc(Nc3cccc(OC)c3)nc21,,15.8 µM (active)
O=[N+]([O-])c1cccc(-c2nc(-c3cccs3)c(-c3cccs3)[nH]2)c1,,12.6 µM (active)
CNC(=O)c1sc(SC)cc1-c1ccc(Cl)cc1,-8.38% (inactive),
CC(=O)OC[C@@H]1O[C@@H](O/N=C2/C[C@@H](O)[C@@H](O)[C@@H]3[C@@H]4C(=O)N(Cc5ccccc5)C(=O)[C@H]4CC[C@@H]23)[C@H](OC(C)=O)[C@H](OC(C)=O)[C@@H]1OC(C)=O,-27.9% [at 11.4 µM] (inactive),
COc1ccc(/C=N/NC(=O)CCCOc2ccc(Cl)cc2Cl)cc1[N+](=O)[O-],,14.1 µM (active)
COc1ccccc1NC(=O)c1nc[nH]c1C(=O)Nc1ccccc1OC,16.7% (inactive),
CCC(Sc1nc2n[nH]c(C)c2c(=N)n1-c1cccc(Cl)c1)C(=O)NCCOC (stereo not given),,2.82 µM (active)

Structure (SMILES),"activity, negative = inhibition",AC50
CCC(CC)C(=O)Nc1cccc(/C(C)=N\NC(=O)c2ccc(C)s2)c1,,7.94 µM (active)
COCCn1c(C)cc(C2=NNC(=Nc3ccc(F)cc3)SC2)c1C,15.3% [at 11.4 µM] (inactive),
COc1ccc2[nH]cc(CCNc3ncnc4ccc(-c5ccccc5C#N)cc34)c2c1,,2 µM (active)
O=[N+]([O-])c1ccc(/C=N/Nc2cc(Cl)nc(-c3ccccc3)n2)cc1,-19% (inactive),
COc1ccc(C(=O)N2CCC3(CCCN(Cc4ccncc4)C3)CC2)cc1,,7.94 µM (active)
Fc1ccc2nc(Nc3nc4c(s3)CCCC4)sc2c1,,22.4 µM (active)
CC(C)CC(=O)N[C@H](C(=O)N[C@H](C(=O)N[C@@H](CC(C)C)[C@H](O)CC(=O)N[C@@H](C)C(=O)N[C@@H](CC(C)C)[C@H](O)CC(=O)O)C(C)C)C(C)C,-8.61% [at 25.6 µM] (inactive),
CCOC(=O)Nc1ccc(C(=O)NCC2CCCO2)cc1 (stereo not given),0.318% (inactive),
CCOc1ccc(NC(=O)CCNS(=O)(=O)c2ccc3c(c2)c(=O)n(C)c(=O)n3C)cc1,,14.1 µM (active)
CCC/C=C(\CCC)C(NC(=O)c1ccccc1)c1ccccc1 (stereo not given),,10 µM (active)
Cc1ccccc1-c1cncnc1N(C)Cc1ccco1,,1.58 µM (active)
c1cncc(CNc2nc(-c3ccoc3)nc3ccccc23)c1,,7.94 µM (active)
CC(=O)Nc1ccnc(-c2cccnc2)n1,5.09% (inactive),
COc1ccc(C2C(C(=O)N3CCN(C)CC3)c3ccccc3C(=O)N2C2CCCCC2)cc1 (stereo not given),,5.01 µM (active)
CCc1sc(-c2c(C#N)c(N)nc3c2CCCCCC3)cc1[N+](=O)[O-],-20.1% [at 2.29 µM] (inactive),
NC(=O)CNC(=O)[C@@H]1CC2(CC(c3ccccc3)=NO2)CN1C(=O)c1ccc(Br)cc1 (stereo not given in full),-5.09% [at 11.4 µM] (inactive),
CCOc1ccc(N2C(=O)c3cccnc3C2=O)cc1,-13.3% (inactive),
Cc1ccc(SCc2[nH]nc3c2C(C(C)C)C(C#N)=C(N)O3)cc1 (stereo not given),-16.4% [at 2.29 µM] (inactive),
COc1ccc(NC(=O)N2CCCC3(CCN(S(=O)(=O)c4ccccc4)CC3)C2)cc1,,7.94 µM (active)
N#C[C@@H](N=Nc1ccccc1C(=O)O)C(N)=O,-6.32% [at 11.4 µM] (inactive),
CCOC(=O)c1c(C)c(C(=O)N2CCN(C(=O)c3ccco3)CC2)c(C)n1C,-17.8% (inactive),
CC(O)CN(CCC(N)=O)CCC(N)=O (stereo not given),2.63% (inactive),
CC(C)NC(=O)N1CCCC2(CCN(S(=O)(=O)c3ccccc3)CC2)C1,,7.94 µM (active)
Cc1cnc(CNc2ccnc(-c3cccc(C#N)c3)n2)cn1,,12.6 µM (active)
Nc1ncnc2c1ncn2C[C@@H](O)C(=O)O,1.58% [at 11.4 µM] (inactive),
CC(C)N1CCC(=NNC(=O)c2ccc(Br)o2)CC1,,15.8 µM (active)
Cc1nn(C(C)C(=O)Nc2sc3c(c2C#N)CCCC3)c(C)c1[N+](=O)[O-] (stereo not given),,15.8 µM (active)

Structure (SMILES),"activity, negative = inhibition",AC50
Cc1nc2cnc(Oc3ccccc3)nc2n(C)c1=O,-6.94% (inactive),
CC(C)=C1C(=O)NN(c2ccc(F)c(Cl)c2)C1=O,-12.4% [at 11.4 µM] (inactive),
COc1ccc([C@H](O)c2ccccn2)cc1,-5.07% [at 11.4 µM] (inactive),
Cc1cc(C(F)F)n2nc(C(=O)Nc3cccnc3Cl)nc2n1,2.46% [at 2.29 µM] (inactive),
CCN1C(=O)[C@H]2[C@@H]3[C@H](O)[C@H](O)CC(=O)[C@H]3CC[C@H]2C1=O,-13.1% [at 11.4 µM] (inactive) and -13% [at 11.4 µM] (inactive),
Cc1ccsc1/C=C1/SC(=O)N(CC(=O)N2CCOCC2)C1=O,-0.702% (inactive),
C1CCc2nnnn2CC1,-4.59% [at 25.6 µM] (inactive),
Clc1ccc(CSc2ncnc3c2ncn3[C@@H]2CCCCO2)cc1,11.8% [at 11.4 µM] (inactive),
OC[C@@H](O)[C@@H](O)[C@@H](O)[C@@H](O)c1nc2ccc(Cl)cc2[nH]1,-5.7% [at 11.4 µM] (inactive),
O=C(O)c1cc(=O)c2c(OCC(O)COc3cccc4oc(C(=O)O)cc(=O)c34)cccc2o1,5.11% [at 25.6 µM] (inactive),
COc1ccc(C(=O)NC(C)c2cc(OC)c(OC)cc2Br)cc1 (stereo not given),,0.501 µM (active)
O=C(Nc1cccc(F)c1)N1CCCC2(CCNCC2)C1,,15.8 µM (active)
CC(=O)Nc1ccccc1C(=O)C(=O)O,-8.44% (inactive),
Cc1ccc(-c2cc(C(=O)NN=C3CCCC3)c3ccccc3n2)cc1,,7.94 µM (active)
COC(=O)c1ccc(NC(=O)c2ccccc2)o1,-12.8% [at 2.29 µM] (inactive),
CCCCOC(=O)c1ccc(O)cc1,-25.7% [at 25.6 µM] (inactive),
O=C(/C=C/c1ccco1)NC(=S)Nc1ccc(N2CCOCC2)c(Cl)c1,12.4% [at 2.29 µM] (inactive),
CCNc1ncc2ncc(=O)n(C[C@H]3CCCO3)c2n1,-21% (inactive),
O=C(NCCCn1ccnc1)c1ccc(Br)c(S(=O)(=O)N2CCOCC2)c1,,2 µM (active)
O=C(O)c1cc2ccccc2c(S(=O)(=O)O)c1O,1.86% [at 11.4 µM] (inactive),
CO[C@@H](C(C)C)[C@@H](C)[C@@H]1OC(=O)C[C@@H]1O,-9.77% [at 11.4 µM] (inactive),
Cc1nc(NS(=O)(=O)c2ccccc2C)c2c3c(sc2n1)CCC3,,8.91 µM (active)
COc1ccc(CNc2ncnc3ccc(-c4ccccc4CN(C)C)cc23)c(OC)c1,,7.94 µM (active)
CN(C)C[C@H]1CCC2=C(C1=O)C(c1ccc(Cl)c(Cl)c1)C1=C(CC[C@H](CN(C)C)C1=O)O2,,0.398 µM (active)
COc1ccccc1-c1nnc(NC(C)=O)s1,-18.1% (inactive),
Cn1ccnc1SCC(=O)Nc1sccc1C#N,,14.1 µM (active)
